40 compounds from PubChem BioAssay (NCATS) can be followed below.

Active and inactive are the calls of the source. Calls come from the whole dose curve; as a rule, active = well fitted curve in the direction sought with a large enough effect; inactive = no such curve, though single readings can be large or run the other way.

The experiment in a line: qHTS for small molecule inhibitors of Yes1 kinase: Counter Assay (AID 686950).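 Note: no kinase present so only ADP-Glo detection of a fixed ADP amount is tested; luminescence from ADP-Glo reporting ADP in a fixed ATP and ADP mixture.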 As to conditions: series mostly up to 76.9 µM. In outline:
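Enzyme-free ADP-Glo interference check: compounds were preincubated 20 min in buffer, then an ATP/ADP mix (0.08 mM ATP, 0.02 mM ADP final) was added for 60 min at room temperature before two-step ADP-Glo luminescence detection.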
`Fc1ccc(Oc2nccc(-c3c(-c4ccc(F)cc4)ncn3C3CCNCC3)n2)cc1`: the outcome was inactive.

Turning to `CCc1nn2ncccc2c1-c1ccnc(NC2CC2)n1`, the outcome was inactive.

For the compound `CCCN1CCCC(c2ccc(Nc3nc(Nc4cc(F)ccc4C(N)=O)c4cc[nH]c4n3)c(OC)c2)C1` (stereo not given), the result was inactive.

For `O=S(=O)(CCOCc1ccc(-c2ccc3ncnc(Nc4ccc(OCc5cccc(F)c5)c(Cl)c4)c3c2)o1)c1ccccc1`, the outcome was inactive.

For the compound `COc1cc(Nc2ncc3c(C)nc(-c4cccc(Oc5ccccc5)c4)n3n2)cc(OC)c1OC`, the result was inactive.

For `O=C(Nc1n[nH]c2nnc(-c3cccnc3)cc12)C1CC1`, the compound was classed as inactive.

Consider `COc1cc2ncn(-c3cc(OCc4ccccc4C(F)(F)F)c(C(=O)N(C)C)s3)c2cc1OC`, for which the result was inactive.

As to `Fc1cccc(COc2ccc(Nc3ncnc4sc(-c5cccs5)cc34)cc2Cl)c1`, the compound was called inactive.

With `CN1CCC(n2cnc(-c3ccc(F)cc3)c2-c2ccnc(N)n2)CC1`, the outcome was inactive.

Turning to `Nc1ncc(-c2cccc(S(N)(=O)=O)c2)c2scc(-c3ccc(F)c(Cl)c3)c12`, the compound was called inactive.

Turning to `CNC(=O)c1cncc(C=Cc2ccccc2C)c1`, the call was inactive.

Regarding `COc1ccc2ncn(-c3cc(OC(C)c4ccccc4C(F)(F)F)c(C(N)=O)s3)c2c1` (stereo not given), the outcome was inactive.

As for `Fc1ccc(-c2ncn(C3CCNCC3)c2-c2ccnc(Oc3ccc(Cl)cc3)n2)cc1`, the compound was called inactive.

Take `COc1ccccc1C1=C(Nc2ccccc2)C(=O)NC1=O`: the result was inactive.

Regarding `CC(C)(C)c1ccc(Oc2nccc(-c3c(-c4ccc(F)cc4)ncn3C3CCNCC3)n2)cc1`, the compound was classed as inactive.

As for `NS(=O)(=O)c1ccc(-c2cc3ccncc3cc2OCc2ccccc2)cc1`, the outcome was inactive.

Regarding `c1ccc(Nc2ncc(-c3ccccc3)o2)cc1`, the result was inactive.

With `CC(=O)NCc1cccc(C#Cc2cncnc2Nc2ccc(OCc3cccc(F)c3)c(Cl)c2)c1`, the result was inactive.

With `COc1ccccc1Oc1nccc(-c2c(-c3ccc(F)cc3)ncn2C2CCNCC2)n1`, the result was inactive.

With `OCc1ccc(-c2nc(-c3ccc4c(c3)OCO4)c(-c3ccccn3)[nH]2)cc1`, the outcome was inactive.

As to `Cc1cc(O)cc(C)c1C=Cc1cncc(-c2nn[nH]n2)c1`, the call was inactive.

Turning to `O=C1NC(=O)C(c2cccc([N+](=O)[O-])c2)=C1Nc1cc(Cl)c(O)c(Cl)c1`, the compound was called inactive.

As to `Cc1cc(Cl)cc2c(N=Nc3ccc(S(N)(=O)=O)cc3)c(O)[nH]c12`, the compound was classed as inactive.

In the case of `COc1ccc2ncn(-c3cc(OC(C)c4ccccc4Cl)c(C(N)=O)s3)c2c1` (stereo not given), the call was inactive.

For `COc1cccc(-c2c[nH]c3c(NN=Cc4ccncc4)ncnc23)c1`, the compound was called inactive.

Consider `Fc1ccc(-c2ncn(C3CCNCC3)c2-c2ccnc(Oc3ccc4c(c3)OCO4)n2)cc1`, for which the call was inactive.

Consider `CN(C)CCCNc1nccc(-c2c(-c3ccc(F)cc3)nn3cc(C(F)(F)F)ccc23)n1`, for which the result was inactive.

Turning to `CCn1c(-c2nonc2N)nc2c(C#CC(C)(C)O)ncc(OC3CCNCC3)c21`, the result was inactive.

Turning to `O=C(Nc1n[nH]c2cc(-c3ccccc3)ccc12)C1CC1`, the compound was called inactive.

For the compound `Fc1cccc(COc2ccc(Nc3ncnc4cc(-c5ccc[nH]5)sc34)cc2Cl)c1`, the outcome was inactive.

For `O=S(=O)(CCNCc1ccc(-c2ccc3ncnc(Nc4ccc(OCc5cccc(F)c5)c(Cl)c4)c3c2)o1)c1ccccc1`, the compound was classed as inactive.

`CC(=Nc1ccc(S(N)(=O)=O)cc1)c1c(O)[nH]c2ccccc12`: the compound was classed as inactive.

Consider `COc1ccc(C2=C(N3CCc4ccccc43)C(=O)NC2=O)cc1`, for which the call was inactive.

Regarding `COc1cccc(C=NNc2ncnc3c2cnn3-c2cccc(OC)c2)c1`, the call was inactive.

Take `CC(Oc1cc(-n2cnc3ccc(OCC(O)CO)cc32)sc1C(N)=O)c1ccccc1Cl` (stereo not given): the call was inactive.

For `COc1ccc2cc(-c3c(-c4ccncc4)nc(-c4ccc(S(C)=O)cc4)n3C)ccc2c1` (stereo not given), the outcome was inactive.

For `O=C1NC(=O)C(c2ccccc2)=C1Nc1ccccc1`, the result was inactive.

For the compound `CCCN1CCC=C(c2ccc(Nc3nc(Nc4ccccc4C(N)=O)c4cc[nH]c4n3)c(C)c2)C1`, the call was inactive.

As to `COc1cc(N2CCN(C(C)C)CC2)ccc1Nc1nc(Nc2cccc3ncccc23)c2cc[nH]c2n1`, the outcome was inactive.

`NCc1ccc(-n2c(-c3nonc3N)nc3cnccc32)cc1`: the compound was called inactive.
